# PubChem BioAssay (NCI)
# The panel holds about 83,000 compounds, 20% with a hit somewhere; the sample as a whole holds those more often.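 Single-concentration screen, 48 h exposure, 96-well plates. Endpoint: percent growth. Below 10 = active.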 A number with no mark means an inactive call. Activity calls are given as the source filed them.
# Test system: MOLT-4 leukemia
# Test: NCI-60 one-dose screen, 48 h (100 = growth as untreated, 0 = no growth, -100 = all killed)
# Details: 10 µM unless noted
row,SMILES,growth
1,N#Cc1c(NC(=O)c2ccc([N+](=O)[O-])o2)[n+]([O-])c2cc(F)c(F)cc2[n+]1[O-],120%
2,CC(C)(C)OC(=O)N1C/C(=C\c2cccs2)C(=O)/C(=C/c2cccs2)C1,69.4%
3,CC(Cc1nnc(SCC(=O)Nc2ccc(I)cc2)n1N)c1ccccc1 (stereo not given),93.4%
4,COC(=O)CC/C(C)=N\Nc1ccc([N+](=O)[O-])cc1,34%
5,COc1ccccc1OCC(=O)Nc1sc2c(c1C(N)=O)CCC2,26%
6,CC(=O)N1Cc2ccccc2C(C)Cc2cc(Cl)ccc21 (stereo not given),97%
7,COc1ccc(/C(=N/O)c2cc(OC)c(OC)c(OC)c2)c(OC)c1N,27.8%
8,CC(C)CCC[C@@H](C)[C@H]1CC[C@H]2[C@@H]3CC[C@H]4C/C(=N/O)CC[C@]4(C)[C@H]3CC[C@]12C,95.9%
9,C/C(=N\NC(=O)CC#N)c1cc2cc(Cl)ccc2o1,87.4%
10,CCC#CC[C@H]1C/C=C2/C(=O)C=C[C@@H]2C/C=C\CCCC(=O)O1,7.42% (active)
11,Cc1cc(C(=O)O)c(N)c(C)n1,101%
12,CCCCCCOc1ccc(C2(Cl)c3ccccc3N(C)c3ccccc32)cc1,74%
13,CC(C)N(Cc1ccc(CN(C(=O)CCl)C(C)C)cc1)C(=O)CCl,8.54% (active)
14,COc1cc(-n2nc(C(=O)Nc3ccc(C(=O)O)cc3)nc2-c2ccccc2)cc(OC)c1OC,95.8%
15,NC(=O)NNC(=O)c1ccccc1,102%
